{"source": "PubChem BioAssay AID1654", "about": "(Sanford-Burnham Center for Chemical Genomics, 2009)", "note": "Out of some 290,000 compounds screened, about 1,500 (0.52%) were called active. For the sample, actives were picked, then their nearest neighbours and some compounds at random. Unmarked numbers belong to inactive results. No stated cut-off is given here; in the data, active means inhibition above about 50%; inactive means the rest.", "data": [{"target": "Dual specificity protein phosphatase 3 (Homo sapiens) (UniProt P51452)", "sequence (P51452 whole entry, looked up)": "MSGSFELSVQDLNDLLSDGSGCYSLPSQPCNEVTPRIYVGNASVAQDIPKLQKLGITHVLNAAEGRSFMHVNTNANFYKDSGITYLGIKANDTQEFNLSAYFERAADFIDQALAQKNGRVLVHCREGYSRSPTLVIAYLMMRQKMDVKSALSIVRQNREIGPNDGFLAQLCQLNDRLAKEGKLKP", "experiment": "VHR1 phosphatase inhibitors, primary screen, biochemical, absorbance, uHTS (AID 1654)", "conditions": "recombinant VHR phosphatase, pNPP absorbance, at 13.3 µM, stronger effect = higher value", "values": [{"smiles": "CCOC(=O)c1ccc2[nH]c3c(c2c1)CCCC3NC=O", "note": "(stereo not given)", "inhibition": "5.2%"}, {"smiles": "COc1ccc(NC(=O)C2CCCN(S(=O)(=O)c3cccc4cccnc34)C2)cc1OC", "note": "(stereo not given)", "inhibition": "23.6%"}, {"smiles": "CCS(=O)(=O)NCCc1ccc(OC)c(OC)c1", "inhibition": "3.5%"}, {"smiles": "CN(C(=O)c1ccccc1)c1nccnc1C#N", "inhibition": "25%"}, {"smiles": "O=C(O)CC(CC(=O)N1CCOCC1)c1ccccc1", "note": "(stereo not given)", "inhibition": "-12.8%"}, {"smiles": "CN(CC(=O)Nc1c(Cl)cccc1Cl)C(=O)c1ccncc1", "inhibition": "2.5%"}, {"smiles": "COc1ccc2oc(=O)cc(-c3cc4ccccc4o3)c2c1", "inhibition": "52.7% (active)"}, {"smiles": "Cc1cc(C)c(S(=O)(=O)N(C)CC(=O)NCC2CCCO2)c(C)c1", "note": "(stereo not given)", "inhibition": "20.6%"}, {"smiles": "Cc1ccc(OCC(=O)OC(C)CN(C)Cc2ccccc2)cc1", "note": "(stereo not given)", "inhibition": "-3.9%"}, {"smiles": "CC(=O)c1ccc(S(=O)(=O)NCc2nnnn2-c2ccccc2)cc1", "inhibition": "-9.1%"}, {"smiles": "CC(=O)N1c2ccc(S(=O)(=O)N3CCCC(C(=O)NCc4ccc(Cl)cc4)C3)cc2CC1C", "note": "(stereo not given)", "inhibition": "52.7% (active)"}, {"smiles": "COC(=O)c1c(C)[nH]c(C(=O)/C=C/c2ccc(Cl)cc2)c1C", "inhibition": "-0.3%"}, {"smiles": "CCOC(=O)c1nc(N)sc1C(=O)OCC", "inhibition": "50.8% (active)"}, {"smiles": "N#Cc1ccccc1CN1C(=O)S/C(=C/c2cccn2-c2cccc(C(=O)O)c2)C1=O", "inhibition": "50.3% (active)"}, {"smiles": "CN(Cc1ccccc1)CC(O)COc1ccc(CNCc2cc3ccccc3s2)cc1", "note": "(stereo not given)", "inhibition": "55.5% (active)"}, {"smiles": "COc1cccc2cc(C(=O)N(C)C)c(=O)oc12", "inhibition": "18.2%"}, {"smiles": "COC(=O)C1(CCSC)NC(c2ccc(OC)cc2OC)C2C(=O)N(c3cccc(C(C)=O)c3)C(=O)C21", "note": "(stereo not given)", "inhibition": "4.9%"}, {"smiles": "CS(=O)(=O)C1=NN2C(=N)/C(=C\\c3ccc(OCCOc4ccccc4)cc3)C(=O)N=C2S1", "inhibition": "26.8%"}, {"smiles": "CC1CCN(C(=O)/C(=C\\c2ccccc2F)NC(=O)c2ccccc2)CC1", "inhibition": "18.5%"}, {"smiles": "COc1cc2cc(C(=O)N/N=C/c3cccc(OC)c3OC)[nH]c2cc1OC", "inhibition": "58.2% (active)"}, {"smiles": "Cc1cc(/C=C2\\SC(=O)N(C)C2=O)c(C)n1-c1cccc(C(=O)O)c1", "inhibition": "15.5%"}, {"smiles": "CCN1C(=NCCc2cccnc2)N[C@@H](c2ccccc2)[C@H](C(=O)OC)[C@H]1C", "inhibition": "36%"}, {"smiles": "COc1ccc(CCNS(=O)(=O)c2ccc(F)cc2)cc1OC", "inhibition": "2.8%"}, {"smiles": "O=C1CCC(C(=O)N2CCCCO2)CN1Cc1cccc(C(F)(F)F)c1", "note": "(stereo not given)", "inhibition": "23.9%"}, {"smiles": "COc1ccc(S(=O)(=O)N(CC(=O)NCc2ccco2)c2ccc(F)cc2)cc1", "inhibition": "-4.2%"}, {"smiles": "Cn1c(CCNS(=O)(=O)c2ccc(F)cc2)nnc1SCc1cccnc1", "inhibition": "17%"}, {"smiles": "CCOc1ncccc1C(=O)N(C)CC(=O)Nc1ccc(F)cc1", "inhibition": "59.9% (active)"}, {"smiles": "Cc1ccccc1NS(=O)(=O)CCCCC(Cl)(Cl)Cl", "inhibition": "15.4%"}, {"smiles": "CCN(CC)c1ccc(/C=N/NC(=O)CNC(=O)c2cccnc2)cc1", "inhibition": "-4.7%"}, {"smiles": "O=[N+]([O-])c1cc([N+](=O)[O-])c(Oc2cc(F)cc(F)c2F)cc1NN1CCCCC1", "inhibition": "16.6%"}, {"smiles": "CC(C)CC(=O)NC(=S)NNC(=O)c1cccc([N+](=O)[O-])c1", "inhibition": "-16.7%"}, {"smiles": "Cc1cc(C)c(C#N)c(Nc2cccc(Br)c2)n1", "inhibition": "0.3%"}, {"smiles": "CCOc1cccc(-c2nnc(SCC(=O)NC3CC3)n2C)c1", "inhibition": "24%"}, {"smiles": "CCc1ccc(OCC(=O)OC(C)C(=O)NC2CC2)cc1", "note": "(stereo not given)", "inhibition": "5%"}, {"smiles": "COc1ccc(S(=O)(=O)N2CCC(C(=O)N3CCCC3)CC2)cc1C", "inhibition": "-11.4%"}, {"smiles": "Cc1ccc(S(=O)(=O)NCC2CCC(C(=O)N3CCOCC3)CC2)cc1", "note": "(stereo not given)", "inhibition": "52% (active)"}, {"smiles": "COc1cccc(C(=O)Nc2nnc(S(=O)(=O)N3CCCCC3)s2)c1", "inhibition": "9.5%"}, {"smiles": "COc1ccc(CN(C)C(=S)Nc2ccc(Cl)cc2Cl)cc1", "inhibition": "-0.1%"}, {"smiles": "CCCCNC(=O)C1CCCN(S(=O)(=O)c2ccc(S(=O)(=O)NCC(C)C)cc2)C1", "note": "(stereo not given)", "inhibition": "6.5%"}, {"smiles": "CCOC(=O)c1c(N)sc(C(C)=O)c1C", "inhibition": "17.4%"}]}]}
